# In the supplement of paper PMC10127200:
# Where a name gives a salt, the structure may show the parent alone.
# Test system: A549
# Test: Euclidean distance of Cell Painting phenotypic profile (signed KS, 77 features) to DMSO centroid (dimensionless distance); 5 or 10 uM (library dependent); higher = stronger phenotypic change vs DMSO (phenoactivity)
# Conditions: 48 h
# Outline: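 Phenoactivity is defined as the Euclidean distance from a compound profile to the median vehicle profile. Each profile comprised 77 Harmony features, scored as signed Kolmogorov-Smirnov statistics versus same-plate vehicle wells, then plate-position corrected, correlation-weighted and replicate-averaged at the top dose. Five cancer lines and one healthy fibroblast line were exposed to library compounds for 48 h at 10 or 5 uM (0.1% DMSO final).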
row,Compound,Euclidean distance
1,CN1CCC(OC(c2ccccc2)c2ccccc2)CC1 [Diphenylpyraline hydrochloride],0.611
2,COc1cc2ncnc(Nc3cccc(Cl)c3)c2cc1OC [AG-1478 (Tyrphostin AG-1478)],1.29
3,NS(=O)(=O)c1cc2c(cc1Cl)N=C(CSCc1ccccc1)NS2(=O)=O [Benzthiazide],1.17
4,CCN(CC)CCNC(=O)c1ccc(N)cc1 [Procainamide HCl],1.02
5,CCC(C)(C)c1ccc(CC(C)CN2C[C@@H](C)O[C@@H](C)C2)cc1 (some centres not stated) [Amorolfine HCl],0.701
6,C[C@H]1COc2c(N3CCN(C)CC3)c(F)cc3c(=O)c(C(=O)O)cn1c23 [Levofloxacin hydrate],0.678
7,O=C(Nc1ccc(S(=O)(=O)Nc2ccccc2Cl)c(Cl)c1)c1ccccn1,0.81
8,O=S(=O)(O)CCS [Mesna],0.755
9,CCCCOC(=O)c1ccc(N)cc1 [Butamben],0.881
10,CC(C)NCC(O)COc1ccc(CCOCC2CC2)cc1 (configuration not stated) [Betaxolol],0.384
11,Cc1ccc(Nc2nccc(N(C)c3ccc4c(C)n(C)nc4c3)n2)cc1S(N)(=O)=O [Pazopanib],1.89
12,C[C@@H]1O[C@@H](Oc2c(-c3ccc(O)c(O)c3)oc3cc(O)cc(O)c3c2=O)[C@H](O)[C@H](O)[C@H]1O [Quercitrin],1.14
13,Cc1c(F)cccc1NC(=O)Nc1ccc(Cl)c(S(=O)(=O)[C@H]2CCCNC2)c1O,0.479
14,CC(O)c1cc(C(=O)N[C@@H](C)Cn2ccc(-c3ccc(C#N)c(Cl)c3)n2)n[nH]1 (some centres not stated) [Darolutamide (ODM-201)],0.505
15,COc1ccc(-c2nc(N3CCOCC3)c3sc(CN(C)c4ncc(C(=O)NO)cn4)cc3n2)cn1,4.27
16,COc1cc2nc(N3CCN(C(=O)C4COc5ccccc5O4)CC3)nc(N)c2cc1OC (configuration not stated) [Doxazosin],1.28
17,CS(=O)(=O)c1ccc([C@@H](O)[C@@H](CO)NC(=O)C(Cl)Cl)cc1 [Thiamphenicol],0.742
18,CNC[C@@H](O)c1ccc(O)c(O)c1 [L-Adrenaline],0.654
19,Cc1cc(OCCCS(C)(=O)=O)cc(C)c1-c1cccc(COc2ccc3c(c2)OC[C@H]3CC(=O)O)c1,1.02

row,Compound,Euclidean distance
1,Nc1nnc(-c2cccc(Cl)c2Cl)c(N)n1 [Lamotrigine],1.05
2,O=C1Nc2ccc(CN3C(=O)CSC3=O)cc2/C1=C/c1cc(CN2CCOCC2)c[nH]1,1.06
3,CN(C/C=C/C#CC(C)(C)C)Cc1cccc2ccccc12 [Terbinafine],0.66
4,CC(C)=CCC/C(C)=C/CC/C(C)=C/CCC(=O)OC/C=C(\C)CCC=C(C)C [Gefarnate],0.898
5,CNC(=O)[C@H](Cc1c[nH]c2ccccc12)NC(=O)[C@@H](CC(=O)NO)CC(C)C [Ilomastat (GM6001. Galardin)],1.06
6,CCOC(=O)Nc1ccc(NCc2ccc(F)cc2)nc1N [Flupirtine maleate],3.24
7,C=CCNC(N)=S [Allylthiourea],0.909
8,OCc1cc(C(O)CNCCCCCCOCCCCc2ccccc2)ccc1O (configuration not stated) [Salmeterol],1.95
9,CC[C@@H]1/C=C(\C)C[C@H](C)C[C@H](OC)[C@H]2O[C@@](O)(C(=O)C(=O)N3CCCC[C@H]3C(=O)O[C@H](/C(C)=C/[C@@H]3CC[C@@H](O)[C@H](OC)C3)[C@H](C)[C@@H](O)CC1=O)[C@H](C)C[C@@H]2OC [Ascomycin (FK520)],1.18
10,O=C(O)c1cccnc1 [Nicotinic Acid],0.435
11,CCc1nc2c(C)cc(N3CCN(CC(=O)N4CC(O)C4)CC3)cn2c1N(C)c1nc(-c2ccc(F)cc2)c(C#N)s1 [Ziritaxestat (GLPG1690)],1.31
12,Cn1cnc(N)c2ncnc1-2 [3-Methyladenine],1.11
13,CCCN(CCc1cccs1)[C@H]1CCc2c(O)cccc2C1 [Rotigotine],0.896
14,CC(C)C[C@H](NC(=O)CNC(=O)c1cc(Cl)ccc1Cl)B1OC(=O)C(CC(=O)O)(CC(=O)O)O1,3.73
15,CCOC(=O)C1=C(COCCN)NC(C)=C(C(=O)OC)C1c1ccccc1Cl (configuration not stated) [Amlodipine Besylate],0.672
16,CC(=O)N1C[C@H](O)C[C@H]1C(=O)O [Oxaceprol],0.845
17,Nc1nc(O)c2ncn(CCC(CO)CO)c2n1 [Penciclovir],0.334
18,C[C@]12C[C@H](O)[C@H]3[C@@H](CCC4=CC(=O)CC[C@@]43C)[C@@H]1CC[C@@H]2C(=O)CO [Corticosterone],1.47
